A number with no mark means an inactive call. Active and inactive are the calls of the source. The call rests on the fitted dose curve.

Among the data in PubChem BioAssay (Tox21) are outcome and activity change values, retold here.
On the % scale 0 is the no-effect control and ±100 the full control effect.

A short description of this assay: qHTS assay to identify small molecule agonists of the sonic hedgehog signaling (Shh) pathway (AID 1259368).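 Further: NIH/3T3-derived 3T3Gli1-Luc cells carrying a stable Gli1-driven firefly luciferase reporter; nearly all actives have a fitted effect of over 15% in size.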 The following applies: NIH/3T3 Gli1-Luc reporter, luciferase, 24 h, hits give high values; series mostly up to 92.4 µM. The text has this: National Center for Advancing Translational Sciences [NCATS]
NIH Chemical Genomics Center [NCGC]
U.S. Environmental Protection Agency [EPA]
National Institutes of Environmental Health Sciences [NIEHS]
National Toxicology Program [NTP]
The sonic hedgehog (Shh) pathway is essential for normal embryonic development. Dysregulation of the Shh pathway can cause severe developmental defects in organs. Therefore chemicals that interfere with the pathway are potential developmental toxicants. A cell line designated 3T3Gli1-Luc (DMB/OARSA/CFSAN/FDA, Laurel, MD), a NIH/3T3 derived clone containing stably integrated Gli1-Luc reporter is used to detect chemical interference of the Shh pathway, by changes in the expression of the firefly Luc gene under the control of the Gli1 transcriptional response element. This cell line was used to screen Tox21 libraries for identifying and prioritizing the potential developmental toxicants that interfere Shh pathway.
3T3 Gli1-Luc cells were dispensed at 2,000 per well in 5uL of culture medium into white solid bottom 1536-well plates (Greiner Bio-One, Monroe, NC) using a Multidrop Combi (Thermo Scientific, Waltham, MA) dispenser. The assay plates were incubated at 37 C and 5% CO2 for 4hr, and then 23nL of compounds dissolved in DMSO and positive control were transferred using a Pintool station (Wako, San Diego, CA). The assay plates were incubated at 37C and 5% CO2 for 24hr. For luciferase read, 4uL of Amplite Luciferase reporter gene assay reagent (AAT Bioquest, Inc. Sunnyvale, CA) was added to each well of the assay plates using Flying Reagent Dispenser (FRD, Aurora Discovery, San Diego, CA) and incubated at room temperature for 30min. The luminescence signal was measured using a ViewLux plate reader (Perkin Elmer, Shelton, CT).
With `CCNc1nc(Cl)nc(NC(C)(C)C)n1`, the compound was classed as inactive. On the same count and under the same terms, next, `O=C(O)CBr`: “inactive”. For the compound `O=c1[nH]c2ccccc2o1`, the outcome was inactive. On to `C[C@H]1CCCC(=O)CCC/C=C/c2cc(O)cc(O)c2C(=O)O1`, for which the compound was called inactive. The same measure, in the same setting: in the case of `CNC(=O)NC(O)C(Cl)(Cl)Cl` (stereo not given) it was “inactive”; in that of `Cl/C=C/CCl`, “inactive”; in that of `C=C1CC[C@@]2(O)[C@H]3Cc4ccc(O)c5c4[C@@]2(CCN3CC2CC2)[C@H]1O5`, “inactive”. Consider `CCCC(C)C1(CC)C(=O)N=C(S)NC1=O` (stereo not given), for which the outcome was inactive.

Regarding `O=C(Cl)c1ccccc1`, the outcome was inactive.

Consider `CCCN1CCC[C@@H]2Cc3[nH]ncc3C[C@H]21`, for which the outcome was inactive. The same measure, in the same setting: next, `O=c1[nH]c2ccccc2n1C1CCNCC1`: “inactive”. The same measure, in the same setting: in the case of `Cc1ccc2cc(C)ccc2c1` it was “inactive”.

`O=[N+]([O-])CCO`: the call was inactive. On the same count and under the same terms, in the case of `C=CCCC#N` it was “inactive”; in that of `CNC(=O)O/N=C(/CSC)C(C)(C)C`, “inactive”; in that of `CCCOc1nn(C(=O)NS(=O)(=O)c2ccccc2C(=O)OC)c(=O)n1C`, “inactive”. Same read-out and setting: next, `C/C=C/CC#N`: “inactive”.

Consider `CCOc1cc(OP(=S)(OC)OC)nc(CC)n1`, for which the result was inactive. On to `O=C(O)C(F)(F)C(F)(F)C(F)(F)C(F)(F)C(F)(F)C(F)(F)F`, for which the compound was classed as inactive. The same measure, in the same setting: next, `CCCC[N+](=O)[O-]`: “inactive”; `CC(C)(N)Cc1ccccc1Cl`: “inactive”; `CCCCCCCC(=O)Cl`: “inactive”. Still for that read-out and setting: next, `CC[C@H](O)C(C[C@H](C)N(C)C)(c1ccccc1)c1ccccc1`: “inactive”; `CCOC(=O)CCl`: “inactive”. As to `Brc1c(Br)c(Br)c(Br)c(Br)c1Br`, the activity change is -2.81% [at 8.39 µM]. In the case of `COP(=O)(OC)O/C(C)=C/C(=O)N(C)C`, the outcome was inactive. Regarding `O=S1(=O)OCCO1`, the compound was classed as inactive.

In the case of `CC(Cl)(Cl)Cl`, the outcome was inactive. The same measure, in the same setting: in the case of `C[C@]12C=CC(=O)C=C1CC[C@@H]1[C@@H]2CC[C@@]2(C)[C@H]1CC[C@]2(C)O` it was “inactive”; in that of `CC(C)c1ccc(O)cc1`, “inactive”. As for `CCOC(=O)c1ncn2c1CN(C)C(=O)c1c(I)cccc1-2`, the call was inactive.

As for `CC(Cc1ccccc1)NCCCCl` (stereo not given), the result was inactive. Still for that read-out and setting: in the case of `[O-][Br+2]([O-])O` it was “inactive”; in that of `CCN(CC)C1CCCCC1`, “inactive”; in that of `BrCc1ccc(Br)cc1`, “inactive”. On the same count and under the same terms, in the case of `COC(=O)c1ccc(CBr)cc1` it was “inactive”. On the same count and under the same terms, next, `CNC(=O)Oc1cc(C)c(N(C)C)c(C)c1`: “inactive”; `CC(C)(C1CCC(O)CC1)C1CCC(O)CC1` (stereo not given): “inactive”; `COc1cccc([C@@]2(O)CCCC[C@@H]2CN(C)C)c1`: “inactive”.

As to `CC(C)[C@]12CC(=O)[C@H](C)[C@H]1C2`, the result was inactive.
